# Experimental data from the supplement of paper PMC10849652.
# About 8,800 targets were measured; listed, in parts, are those with a hit and a random draw of the rest. About 0.5% of all pairs of compound and target were hits. Unmarked numbers belong to inactive results.
# How the values were obtained:
# Assay in all cases: log2 fold change, soluble protein after heating vs DMSO (PISA); higher = thermal stabilisation; K562 lysate, 10 uM; active = over 0.2 and 3.5 SD of the protein, either way, in both replicates (recomputed)
# [1] = compound: C=CC(=O)N1CCC[C@@H](n2nc(-c3ccc(Oc4ccccc4)cc3)c3c(N)ncnc32)C1 [ibrutinib]
# Summary of the method: (§1)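 Quantification was by TMTpro 16plex LC-MS/MS with equalised channel sums, applied to the supernatant after 21,000xg for 90 min. Samples were crude K562 extract at 1 mg/mL protein in PBS pH 7.4 with 1 mM MgCl2, treated with 10 μM compound for 30 min, heated for 3 min across 48°C-58°C, pooled and brought to 0.5% NP-40 at 4°C. Values are log-two fold changes in thermal stability relative to solvent controls, from duplicates.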
# [2] = compound: CC(=O)c1cnc2ccc(-c3cc(Cl)c(O)c(Cl)c3)nc2c1N[C@H]1CC[C@H](CN(C)C)CC1
# Summary of the method: as §1
# [3] = compound: CC(C)(C)Cn1c(N)nc2ccc(-c3[nH]c(C(C)(C)C)nc3-c3ccc(F)cc3)nc21 [ralimetinib]
# Summary of the method: as §1
# [4] = compound: CC(C)(O)CC(=O)NCCn1ccc2ncnc(Nc3ccc(Oc4cccc(C(F)(F)F)c4)c(Cl)c3)c21
# Summary of the method: as §1
# [5] = compound: CC(C)C1=C2N=C(C=C(N2N=C1)NCC3=CC=CC=C3)NCCCCCCN
# Summary of the method: as §1
# [6] = compound: CC1=C(C(CC(=O)N1)C2=CC=C(C=C2)C(F)(F)F)C(=O)NC3=C(C=C4C(=C3)C=NN4)F
# Summary of the method: as §1
# [7] = compound: CC1=C(C2=C(C=C1)C(=O)C3=CC=CC=C3N2CCCN)C
# Summary of the method: as §1
# [8] = compound: CC1=C(C=C(C=C1)NC(=O)C2=CC(=CC=C2)C(C)(C)C#N)NC3=CC4=C(C=C3)N=CN(C4=O)C
# Summary of the method: as §1
# [9] = compound: CC1=C(C=C(C=C1)NC(=O)C2=CC(=CC=C2)N(C)C)NC(=O)C3=CC=C(C=C3)O
# Summary of the method: as §1
# [10] = compound: CC1=CC=C(C=C1)SC2=C3C=C(SC3=CN=C2)C(=O)N
# Summary of the method: as §1
# [11] = compound: CCCS(=O)(=O)Nc1ccc(F)c(C(=O)c2c[nH]c3ncc(-c4ccc(Cl)cc4)cc23)c1F [vemurafenib]
# Summary of the method: as §1
# [12] = compound: CCCS(=O)(=O)Nc1ccc(F)c(C(=O)c2c[nH]c3ncc(Cl)cc23)c1F
# Summary of the method: as §1
# [13] = compound: CCN(CCCOc1ccc2c(Nc3cc(CC(=O)Nc4cccc(F)c4)[nH]n3)ncnc2c1)CCOP(=O)(O)O [barasertib]
# Summary of the method: as §1
# [14] = compound: CC[C@@H]1C(=O)N(C)c2cnc(Nc3ccc(C(=O)NC4CCN(C)CC4)cc3OC)nc2N1C1CCCC1
# Summary of the method: as §1
# [15] = compound: CC[C@@H]1C(=O)N(C)c2cnc(Nc3ccc(C(=O)N[C@H]4CC[C@H](N5CCN(CC6CC6)CC5)CC4)cc3OC)nc2N1C(C)C [volasertib]
# Summary of the method: as §1
# [16] = compound: CCn1c(C(=O)N(C2CC2)C2CC2)cc2c3c(ncn3C)c(Nc3cc(C)n(C)n3)nc21
# Summary of the method: as §1
# [17] = compound: CCn1cc(-c2ccnc3[nH]c(-c4cccc(CN(C)C)c4)cc23)c(-c2ccc(NC(=O)N(C)C)cc2)n1
# Summary of the method: as §1
# [18] = compound: CN1CCC(CNc2ccc3ncc(-c4cccc(OC(F)(F)F)c4)n3n2)CC1
# Summary of the method: as §1
# [19] = compound: CN1CCN(CCOc2cc(OC3CCOCC3)c3c(Nc4c(Cl)ccc5c4OCO5)ncnc3c2)CC1 [saracatinib]
# Summary of the method: as §1
# [20] = compound: CN1CCN(c2nc(C3=C(c4c[nH]c5ccccc45)C(=O)NC3=O)c3ccccc3n2)CC1 [sotrastaurin]
# Summary of the method: as §1
# UniProt P34949, sequence (P34949 whole entry, looked up): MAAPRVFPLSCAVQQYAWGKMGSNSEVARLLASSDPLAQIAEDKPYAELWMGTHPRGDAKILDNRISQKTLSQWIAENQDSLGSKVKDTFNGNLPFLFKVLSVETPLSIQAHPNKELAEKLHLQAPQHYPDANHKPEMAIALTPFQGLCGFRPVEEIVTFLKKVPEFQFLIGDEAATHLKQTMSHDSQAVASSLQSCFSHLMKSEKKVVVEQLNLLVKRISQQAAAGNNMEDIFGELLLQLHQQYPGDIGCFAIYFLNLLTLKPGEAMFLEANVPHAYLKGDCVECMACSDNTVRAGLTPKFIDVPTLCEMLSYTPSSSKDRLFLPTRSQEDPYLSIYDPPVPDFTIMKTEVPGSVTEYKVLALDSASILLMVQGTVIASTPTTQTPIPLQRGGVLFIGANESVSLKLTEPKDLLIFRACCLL
# UniProt Q9H6V9, sequence (Q9H6V9 whole entry, looked up): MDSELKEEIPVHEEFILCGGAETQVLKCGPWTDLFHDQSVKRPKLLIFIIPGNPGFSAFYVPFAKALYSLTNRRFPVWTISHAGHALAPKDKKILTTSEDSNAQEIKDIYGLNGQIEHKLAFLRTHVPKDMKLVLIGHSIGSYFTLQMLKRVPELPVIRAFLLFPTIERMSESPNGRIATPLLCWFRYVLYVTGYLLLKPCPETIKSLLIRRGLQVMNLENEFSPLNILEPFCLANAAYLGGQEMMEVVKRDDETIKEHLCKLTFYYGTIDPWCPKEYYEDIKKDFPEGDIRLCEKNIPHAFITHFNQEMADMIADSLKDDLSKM
# UniProt Q14739, sequence (Q14739 whole entry, looked up): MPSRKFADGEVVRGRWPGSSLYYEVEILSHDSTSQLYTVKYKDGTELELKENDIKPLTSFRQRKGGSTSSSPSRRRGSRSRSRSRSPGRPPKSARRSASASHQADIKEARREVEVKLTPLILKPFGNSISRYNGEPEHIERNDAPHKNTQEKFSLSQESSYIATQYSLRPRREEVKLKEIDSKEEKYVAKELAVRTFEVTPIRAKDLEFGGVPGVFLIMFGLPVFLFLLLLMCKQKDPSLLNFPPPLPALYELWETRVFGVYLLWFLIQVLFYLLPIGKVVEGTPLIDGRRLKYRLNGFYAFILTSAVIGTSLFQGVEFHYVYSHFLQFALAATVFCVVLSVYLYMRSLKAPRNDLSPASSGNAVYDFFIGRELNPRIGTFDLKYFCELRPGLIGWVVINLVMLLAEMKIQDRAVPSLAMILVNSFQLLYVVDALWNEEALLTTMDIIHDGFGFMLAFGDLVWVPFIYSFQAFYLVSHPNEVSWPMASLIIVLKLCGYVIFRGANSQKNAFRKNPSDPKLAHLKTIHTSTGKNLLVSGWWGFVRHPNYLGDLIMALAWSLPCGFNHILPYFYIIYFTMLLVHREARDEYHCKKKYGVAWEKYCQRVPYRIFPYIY
# UniProt O95297, sequence (O95297 whole entry, looked up): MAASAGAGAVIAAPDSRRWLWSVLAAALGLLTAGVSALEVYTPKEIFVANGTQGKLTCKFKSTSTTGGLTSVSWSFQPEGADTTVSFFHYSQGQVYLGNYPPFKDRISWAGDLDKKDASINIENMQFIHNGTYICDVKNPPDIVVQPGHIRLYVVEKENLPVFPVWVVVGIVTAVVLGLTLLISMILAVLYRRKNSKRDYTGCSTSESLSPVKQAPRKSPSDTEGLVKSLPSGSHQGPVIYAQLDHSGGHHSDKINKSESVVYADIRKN
# UniProt Q96RQ3, sequence (Q96RQ3 whole entry, looked up): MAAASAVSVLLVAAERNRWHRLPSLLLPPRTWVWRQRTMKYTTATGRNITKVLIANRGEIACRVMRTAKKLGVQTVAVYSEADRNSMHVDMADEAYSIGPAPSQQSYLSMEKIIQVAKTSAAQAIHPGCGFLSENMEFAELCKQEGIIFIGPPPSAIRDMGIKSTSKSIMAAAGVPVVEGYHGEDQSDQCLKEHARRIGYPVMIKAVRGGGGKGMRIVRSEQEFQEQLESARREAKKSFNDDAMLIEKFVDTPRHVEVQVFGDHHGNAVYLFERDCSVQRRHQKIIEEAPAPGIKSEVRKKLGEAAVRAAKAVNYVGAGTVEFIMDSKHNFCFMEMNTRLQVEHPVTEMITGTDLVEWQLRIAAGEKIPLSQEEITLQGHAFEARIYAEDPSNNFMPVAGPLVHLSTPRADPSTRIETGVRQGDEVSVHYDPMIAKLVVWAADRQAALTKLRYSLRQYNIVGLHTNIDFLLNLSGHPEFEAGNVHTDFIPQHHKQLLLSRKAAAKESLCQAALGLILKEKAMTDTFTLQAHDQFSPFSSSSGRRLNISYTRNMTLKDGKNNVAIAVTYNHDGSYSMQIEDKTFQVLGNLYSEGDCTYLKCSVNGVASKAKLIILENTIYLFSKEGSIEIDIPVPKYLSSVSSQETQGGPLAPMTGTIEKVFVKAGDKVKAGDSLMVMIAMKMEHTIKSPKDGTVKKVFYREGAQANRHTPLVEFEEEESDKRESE
# UniProt Q2VIQ3, sequence (Q2VIQ3 whole entry, looked up): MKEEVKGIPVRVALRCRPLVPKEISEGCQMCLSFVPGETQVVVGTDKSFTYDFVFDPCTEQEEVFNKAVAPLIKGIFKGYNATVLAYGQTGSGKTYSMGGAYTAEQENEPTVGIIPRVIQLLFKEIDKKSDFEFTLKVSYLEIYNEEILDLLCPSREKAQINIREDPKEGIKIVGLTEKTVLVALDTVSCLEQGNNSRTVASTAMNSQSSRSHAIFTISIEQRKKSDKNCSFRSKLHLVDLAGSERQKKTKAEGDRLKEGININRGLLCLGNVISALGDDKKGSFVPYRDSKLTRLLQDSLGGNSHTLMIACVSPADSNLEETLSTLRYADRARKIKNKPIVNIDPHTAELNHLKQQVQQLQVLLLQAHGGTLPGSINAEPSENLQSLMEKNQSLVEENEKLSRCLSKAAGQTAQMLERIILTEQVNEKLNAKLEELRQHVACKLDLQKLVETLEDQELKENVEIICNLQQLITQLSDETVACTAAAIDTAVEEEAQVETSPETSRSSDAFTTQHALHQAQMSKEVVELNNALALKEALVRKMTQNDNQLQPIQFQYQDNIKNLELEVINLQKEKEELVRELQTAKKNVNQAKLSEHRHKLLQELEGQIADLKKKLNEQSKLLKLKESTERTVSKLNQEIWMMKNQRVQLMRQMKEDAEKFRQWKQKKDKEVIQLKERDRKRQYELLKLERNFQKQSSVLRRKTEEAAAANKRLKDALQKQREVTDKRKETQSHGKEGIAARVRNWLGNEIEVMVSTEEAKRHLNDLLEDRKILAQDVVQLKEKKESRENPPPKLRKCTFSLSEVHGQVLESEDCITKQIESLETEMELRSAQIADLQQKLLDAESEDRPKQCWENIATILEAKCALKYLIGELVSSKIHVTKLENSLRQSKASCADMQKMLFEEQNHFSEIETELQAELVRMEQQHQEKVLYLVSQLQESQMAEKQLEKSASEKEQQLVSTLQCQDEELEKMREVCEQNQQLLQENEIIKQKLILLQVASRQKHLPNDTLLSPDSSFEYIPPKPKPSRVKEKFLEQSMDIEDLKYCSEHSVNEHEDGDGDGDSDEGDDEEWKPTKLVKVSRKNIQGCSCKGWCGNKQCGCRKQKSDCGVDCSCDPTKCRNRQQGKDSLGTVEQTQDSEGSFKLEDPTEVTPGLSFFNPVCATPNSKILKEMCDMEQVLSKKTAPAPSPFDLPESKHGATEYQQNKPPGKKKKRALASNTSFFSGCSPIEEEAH
# UniProt Q09328, sequence (Q09328 whole entry, looked up): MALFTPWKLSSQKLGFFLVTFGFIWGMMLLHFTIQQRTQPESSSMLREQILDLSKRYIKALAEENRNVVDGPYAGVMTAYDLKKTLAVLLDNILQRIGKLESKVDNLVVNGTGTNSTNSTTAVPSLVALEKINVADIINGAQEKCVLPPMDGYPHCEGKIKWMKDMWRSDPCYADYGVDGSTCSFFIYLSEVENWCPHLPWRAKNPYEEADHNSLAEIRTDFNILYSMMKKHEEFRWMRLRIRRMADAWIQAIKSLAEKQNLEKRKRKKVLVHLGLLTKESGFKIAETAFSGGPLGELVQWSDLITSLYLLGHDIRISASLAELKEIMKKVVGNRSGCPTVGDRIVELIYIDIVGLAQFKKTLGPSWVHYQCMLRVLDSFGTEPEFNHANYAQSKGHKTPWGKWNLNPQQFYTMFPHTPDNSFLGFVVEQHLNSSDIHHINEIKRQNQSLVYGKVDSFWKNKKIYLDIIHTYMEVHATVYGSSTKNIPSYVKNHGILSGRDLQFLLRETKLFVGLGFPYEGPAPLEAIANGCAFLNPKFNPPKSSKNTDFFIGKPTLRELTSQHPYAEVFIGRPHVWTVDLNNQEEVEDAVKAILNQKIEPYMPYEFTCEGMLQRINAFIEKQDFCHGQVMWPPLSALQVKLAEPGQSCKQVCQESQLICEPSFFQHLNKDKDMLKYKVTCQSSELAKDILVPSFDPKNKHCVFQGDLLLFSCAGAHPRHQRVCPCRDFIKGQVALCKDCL
# UniProt Q8WV92, sequence (Q8WV92 whole entry, looked up): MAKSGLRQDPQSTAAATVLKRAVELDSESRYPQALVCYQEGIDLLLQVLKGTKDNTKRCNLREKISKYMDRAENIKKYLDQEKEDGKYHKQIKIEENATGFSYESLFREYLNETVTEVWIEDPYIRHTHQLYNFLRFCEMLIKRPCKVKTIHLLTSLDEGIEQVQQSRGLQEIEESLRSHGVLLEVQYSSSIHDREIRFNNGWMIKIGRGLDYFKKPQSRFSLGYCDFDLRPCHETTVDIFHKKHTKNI
# UniProt Q9HD34, sequence (Q9HD34 whole entry, looked up): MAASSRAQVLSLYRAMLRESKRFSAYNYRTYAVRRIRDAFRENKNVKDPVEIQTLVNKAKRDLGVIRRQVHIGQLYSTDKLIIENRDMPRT
# UniProt Q9BQ69, sequence (Q9BQ69 whole entry, looked up): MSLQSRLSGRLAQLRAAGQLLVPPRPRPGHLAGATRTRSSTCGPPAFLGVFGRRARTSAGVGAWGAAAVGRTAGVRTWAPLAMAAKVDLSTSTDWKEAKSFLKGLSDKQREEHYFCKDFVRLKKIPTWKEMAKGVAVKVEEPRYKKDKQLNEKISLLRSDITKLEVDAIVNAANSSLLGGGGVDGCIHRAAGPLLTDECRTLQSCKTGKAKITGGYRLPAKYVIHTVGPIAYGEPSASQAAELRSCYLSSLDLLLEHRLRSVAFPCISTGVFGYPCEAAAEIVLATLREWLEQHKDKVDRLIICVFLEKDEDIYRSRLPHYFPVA
Target,log2 fold change [1],log2 fold change [2],log2 fold change [3],log2 fold change [4],log2 fold change [5],log2 fold change [6],log2 fold change [7],log2 fold change [8],log2 fold change [9],log2 fold change [10],log2 fold change [11],log2 fold change [12],log2 fold change [13],log2 fold change [14],log2 fold change [15],log2 fold change [16],log2 fold change [17],log2 fold change [18],log2 fold change [19],log2 fold change [20]
KPNA4 (UniProt O00629),-0.037,-0.047,-0.024,0.002,0.019,0.003,0.019,0.019,0,-0.018,-0.003,0.017,-0.089,0.048,0.026,-0.022,-0.318 (active),0.103,-0.032,0.03
MACROD1 (UniProt Q9BQ69),0,0.015,0.098,-0.024,-0.008,0.022,0.017,-0.101,0.064,0.065,0.016,0.043,-0.002,0.033,-0.015,-0.012,-0.043,-0.014,0.008,0.002
LPIN1 isoform 7 (UniProt Q14693),0.02,0.07,0.035,-0.025,-0.033,0.066,0.022,-0.016,0.007,-0.009,-0.057,0.065,0.1,-0.057,-0.002,-0.003,-0.052,-0.05,0.024,0.028
MINK1 (UniProt Q8N4C8),-0.003,0.013,0.042,-0.051,0.119,-0.144,-0.03,-0.008,0.013,0.021,-0.096,-0.107,-0.017,-0.012,0.022,0.076,-0.033,-0.09,0.007,0.079
MRPL12 (UniProt P52815),0.082,-0.05,0.006,-0.013,-0.029,-0.042,0,0.026,0.012,0.076,0.01,-0.026,0.181,0.036,0.103,-0.019,-0.412 (active),-0.032,0.004,0.015
MED17 (UniProt Q9NVC6),0.018,0.003,0,-0.003,-0.017,0.04,0.019,0,0.021,0.001,0.028,0.007,0.004,-0.023,-0.02,0.002,-0.037,0.013,0.01,0.031
KIF4B (UniProt Q2VIQ3),0.027,0.005,0.004,-0.03,0.013,0.04,-0.018,0.01,0.002,-0.036,-0.026,0.047,-0.015,-0.102,-0.003,0.009,0.007,-0.073,-0.002,-0.01
MPZL1 (UniProt O95297),0.01,-0.008,-0.01,0.022,-0.035,-0.006,0.003,0.02,-0.035,-0.036,0.037,0.001,0.024,0.057,0.035,0.027,0.262 (active),-0.052,0.045,-0.022
MCCC1 (UniProt Q96RQ3),0.034,-0.033,0.022,-0.042,-0.014,-0.028,0.026,-0.006,-0.004,0.013,0.065,0.009,0.015,0.005,-0.034,-0.025,0.139,-0.059,0.028,0.054
MPI (UniProt P34949),0.029,0.031,-0.06,0.009,-0.039,-0.004,-0.051,0.055,-0.012,-0.013,0.013,0.007,0.008,0.014,-0.02,-0.011,0.149,-0.067,-0.028,0.025
LSS (UniProt P48449),-0.009,-0.018,0.14,0.072,0.026,0.013,-0.131,-0.003,-0.04,-0.065,0.016,-0.009,0.044,-0.078,0.434 (active),-0.009,-0.09,0.123,-0.043,0
LSM8 (UniProt O95777),0.051,0.012,0.055,-0.021,-0.02,-0.01,-0.011,0.03,-0.007,0.005,-0.054,0.018,0.355,-0.019,0.027,0,-0.058,0.052,-0.005,-0.017
MITD1 (UniProt Q8WV92),0.007,-0.067,-0.039,0.01,0.024,-0.02,-0.071,-0.059,0.058,-0.027,0.044,0.001,0.057,0.013,-0.07,-0.031,-0.269,-0.163,0.024,0.039
MARK1 (UniProt Q9P0L2),-0.006,-0.054,0.078,0.046,0.021,0.011,0.021,0.07,0.04,0.007,-0.006,0.064,-0.038,-0.045,-0.019,-0.018,-0.06,-0.241,0.021,-0.17
LYRM4 (UniProt Q9HD34),0.015,0.034,-0.036,-0.042,0.017,0.017,-0.027,0.109,-0.034,-0.009,0.026,0.015,-0.04,-0.051,0.021,0.03,0.715 (active),-0.035,0.007,-0.05
MRPL19 (UniProt P49406),0.067,0.027,0.034,-0.057,0.029,-0.021,0.01,-0.013,0.023,-0.002,0.026,0.029,0.001,-0.139,-0.056,0,0.026,-0.053,0.016,-0.016
MGAT5 (UniProt Q09328),0.038,0.014,0.001,0.039,-0.045,-0.084,0.005,-0.002,-0.004,0.014,-0.254,-0.07,0.062,-0.08,-0.065,0.021,0.094,-0.138,-0.036,0.002
MGST3 (UniProt O14880),0.06,-0.004,0.041,-0.046,-0.009,-0.004,-0.03,0.042,0.006,-0.025,0.012,0.01,-0.056,0.078,0.076,0.006,0.286 (active),-0.082,-0.017,-0.015
LBR (UniProt Q14739),0.034,-0.01,0.019,-0.121,-0.029,0.018,0.065,-0.089,-0.026,-0.036,0.012,0.008,0.041,0.014,0.156,0.052,0.117,-0.22,0.064,0.048
LDAH isoform 2 (UniProt Q9H6V9),0.015,0.021,0.029,0.097,-0.018,0.006,0.029,0.007,0,0.014,0.077,0.125,0.018,0.003,-0.036,-0.004,-0.013,-0.018,0.016,-0.01
MED14 (UniProt O60244),0.002,-0.013,0.017,-0.022,0.01,0.021,-0.029,-0.019,0.013,0.018,-0.078,0.003,0.015,-0.084,-0.023,0.008,-0.008,0.009,-0.001,0.008
LAS1L (UniProt Q9Y4W2),-0.016,0.017,0.043,-0.017,0.042,0.035,-0.061,-0.006,0.037,0.035,-0.027,0.007,-0.003,-0.051,-0.069,0.009,-0.055,0.099,-0.031,0.049
KSR1 (UniProt Q8IVT5),0.021,-0.103,0.054,0.021,-0.025,-0.011,-0.032,0.007,0.019,-0.074,0.021,0.049,-0.022,-0.009,0.016,0.009,0.187,-0.056,-0.003,-0.065
KIFC1 (UniProt Q9BW19),0.021,-0.002,-0.025,0.007,-0.012,-0.009,0.004,0.002,0.011,0.002,-0.008,0.037,0.002,0.006,-0.084,-0.031,-0.045,-0.031,0.021,0.071
